Data on 16 sequences can be found in the OligoGym collection.
Note: reference of the scale not given here.

The first experiment deals with PTGDS. Nature of the experiment: pooled miR-30 sensor sort-seq; sequence = guide strand. The conditions noted are these: shRNA.
TTTTTCCTGAGGAAGGTGGAGG: the sensor-assay potency score (higher = more potent) was -1.

For TACTGGTCGTAGTCGGTCTCCA, the sensor-assay potency score (higher = more potent) is -0.484.

For the sequence AAGACAATGGTATCCTCTGTGA, the sensor-assay potency score (higher = more potent) is -0.868.

The sequence TAGTCGGTCTCCACCACTGACA returned a sensor-assay potency score (higher = more potent) of -1.34.

Sequence TTGCACATGGACAACGCCGCCT displayed a sensor-assay potency score (higher = more potent) of -0.424.

Consider TCCGGTAGCTGTAGGAGCCGAG, for which the sensor-assay potency score (higher = more potent) is -0.81.

On to TTGGGCTGCACGGAGACCTGGG, for which the sensor-assay potency score (higher = more potent) was -0.764.

Turning to TTATTGTGCAGGATGAAGCCTG, the sensor-assay potency score (higher = more potent) was -0.188.

On to TGAATTTCTCCTTTAACTCAGC, for which the sensor-assay potency score (higher = more potent) is -0.751.

TTCTCCTTTAACTCAGCCCTGG had a sensor-assay potency score (higher = more potent) of -0.867.

The sequence TTTCTCCTTTAACTCAGCCCTG had a sensor-assay potency score (higher = more potent) of -1.14.

Another experiment has as its target PTGFRN. The experiment is described as above. The conditions noted are these: shRNA.
With TTGAACATTTGTAGTGGCCTTG, the sensor-assay potency score (higher = more potent) is -0.0806.

With TTTCTTTGCTAACATCCCGAAC, the sensor-assay potency score (higher = more potent) is -1.24.

Turning to TTGGTCTGAAGGCTGGACGTTC, the sensor-assay potency score (higher = more potent) is -0.683.

The sequence TAAAACAACGCCATCCACCCGT gave a sensor-assay potency score (higher = more potent) of -0.0584.

With TTTTCTTGGATTTCCTGCCAGT, the sensor-assay potency score (higher = more potent) was -0.278.
